About 8,000 (2.5%) of roughly 320,000 compounds were called active. This is one part of a sample in which actives are shown more often than they occur. Cut-off read from the data, not from the text of the source: active = activation above about 47%; inactive = the rest.

Our source for the activation values is PubChem BioAssay AID2796 (The Scripps Research Institute Molecular Screening Center, 2010).

Aryl hydrocarbon receptor (Homo sapiens), sequence (P35869 whole entry, looked up): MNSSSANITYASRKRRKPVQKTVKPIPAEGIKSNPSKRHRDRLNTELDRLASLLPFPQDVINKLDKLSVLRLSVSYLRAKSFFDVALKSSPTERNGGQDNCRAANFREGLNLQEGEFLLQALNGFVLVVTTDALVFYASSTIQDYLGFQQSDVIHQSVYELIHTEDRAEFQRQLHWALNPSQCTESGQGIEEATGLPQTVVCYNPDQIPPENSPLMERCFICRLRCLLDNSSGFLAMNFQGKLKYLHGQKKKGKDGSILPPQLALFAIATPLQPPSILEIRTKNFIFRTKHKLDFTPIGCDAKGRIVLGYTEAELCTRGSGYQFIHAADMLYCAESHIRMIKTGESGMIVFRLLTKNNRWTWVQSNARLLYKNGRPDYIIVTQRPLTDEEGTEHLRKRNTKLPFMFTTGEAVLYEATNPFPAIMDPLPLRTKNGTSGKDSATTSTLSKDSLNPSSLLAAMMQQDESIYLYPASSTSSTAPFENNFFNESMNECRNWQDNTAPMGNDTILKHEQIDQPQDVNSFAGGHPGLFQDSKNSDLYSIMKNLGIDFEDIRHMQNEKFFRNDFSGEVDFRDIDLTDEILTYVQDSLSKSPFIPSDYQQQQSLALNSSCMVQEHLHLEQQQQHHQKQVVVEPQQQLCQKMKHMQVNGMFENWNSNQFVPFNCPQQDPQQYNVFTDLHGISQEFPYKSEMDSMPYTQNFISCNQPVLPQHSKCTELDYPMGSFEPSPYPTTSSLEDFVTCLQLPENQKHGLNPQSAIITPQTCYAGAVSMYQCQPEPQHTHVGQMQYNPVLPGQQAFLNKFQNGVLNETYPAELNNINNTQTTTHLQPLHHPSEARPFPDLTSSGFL

The assay concerns the target Aryl hydrocarbon receptor (Homo sapiens) (UniProt P35869). As to the kind of experiment: AHR activators, primary screen, cell-based, luminescence, luciferase reporter, human (AID 2796).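 Note: 0% = vehicle wells and 100% = reference agonist.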 Particulars: AHR-responsive luciferase reporter cells, at 5 µM, active compounds read high.
For `CC(C)c1ccccc1OCC(O)CN(CC(O)COc1cccc2ccccc12)C(C)C` (stereo unspecified), the activation was 5.3% (inactive).
The figure for `CC(C)CCNC(=O)C1CCC(CNc2c(N3CCC(C)CC3)c(=O)c2=O)CC1` (stereo unspecified) is 7.38% (inactive).
The same measure for `CCN1CN(Cc2ccccc2)CNC1=S`: 2.74% (inactive); for `COc1ccc(CN2CN(C3CCCC3)CSC2=S)cc1`: -1.37% (inactive); for `CC(C)C(NC(=O)OCc1ccccc1)C(=O)OCC(=O)N1C(C)CCCC1C` (stereo unspecified): 2.02% (inactive).
As for `CCC(=O)Nc1nc(C)c(C(=O)Nc2cccc(Cl)c2)s1`, the activation is 7.61% (inactive).
Consider `O=C(c1ccc(F)cc1)N1CCC(n2nnc3ccccc32)CC1`, for which the activation is -1.01% (inactive).
The same measure for `S=c1[nH]nc(-c2ccncc2)n1/N=C/c1ccccc1Cl`: 4.63% (inactive); for `COc1cc(NC(=O)CSc2ccc(-c3cccnc3)nn2)cc(OC)c1`: 44.9% (inactive).
The same measure for `Cc1nn(-c2ccccc2)c(NC(=O)c2cccs2)c(-c2ccc(Cl)cc2)c1=O`: 0.87% (inactive); for `Cn1c(=NC(=O)c2ccco2)sc2cccc(F)c21`: 58% (active).
Turning to `CCc1cccc(C)c1NC(=O)COC(=O)CNC(=O)c1cccs1`, the activation was 2.33% (inactive).
The figure for `Cc1ncn2cc(-c3ccc(Cl)cc3Cl)[nH]c(=O)c12` is 56.5% (active).
With `COc1ccccc1CCNC(=O)CSc1nnc2ccc(-c3cccnc3)nn12`, the activation was 16.4% (inactive).
`CCOc1ccc(S(=O)(=O)Nc2nc3cc(OC)ccc3s2)cc1`: the activation is -1.36% (inactive).
The same measure for `Cc1cccc(Nc2nc(-c3ccccc3)cs2)n1`: 95.5% (active).
As for `Cc1ccc(S(=O)(=O)NC(C)C(=O)NCc2ccc(Cl)cc2)cc1` (stereo unspecified), the activation was 0.98% (inactive).
The same measure for `Clc1cccc(Cl)c1Cn1nnc(-c2cccs2)n1`: 64.8% (active); for `CCCn1c(=O)c(C(=O)Nc2cc(C)ccn2)c(O)c2ccccc21`: 7.05% (inactive); for `COc1ccc(Oc2cn[nH]c2-c2ccc(OC)cc2O)cc1`: 6.87% (inactive).
The same measure for `O=C1CC2(CCCC2)C(=O)N1CN1CCN(S(=O)(=O)c2ccc(F)cc2F)CC1`: 1.21% (inactive); for `O=C(Cn1ncc(N2CCCC2)c(Br)c1=O)c1ccc(Cl)cc1`: 3.04% (inactive).
Turning to `CCC(=O)Nc1sc(C(=O)Nc2ccccc2)c(C)c1C(=O)OC`, the activation was -2.8% (inactive).
For the molecule `COc1cccc2cc(C(N)=O)/c(=N\NC(=O)c3ccccc3)oc12`, the activation was 8.63% (inactive).
The figure for `COc1cccc(-c2nc3cc(C)ccc3o2)c1` is 83.1% (active); for `O=C1CCCCC1Sc1ccc(Cl)cc1[N+](=O)[O-]` (stereo unspecified) it is 14.3% (inactive).
For the molecule `Cc1ccc(C(=O)Nc2nc3ccc(Cl)cc3s2)o1`, the activation is -2.1% (inactive).
The figure for `O=c1[nH]c(=S)[nH]c2[nH]c(=S)[nH]c12` is 0% (inactive); for `COc1cc(/C=N/NC(=O)c2cccnc2)ccc1OC(=O)c1cccc(Br)c1` it is 18.7% (inactive); for `O=C(CN(C(=O)CNC(=O)c1cccs1)c1cccc(F)c1)NC1CCCCC1` it is 1.69% (inactive).
With `CC(C)c1ccc(Nc2ncccc2C#N)cc1`, the activation is 56.8% (active).
With `Cc1cc(C)n(CC(O)CN(c2ccccc2)S(=O)(=O)c2ccc3ccccc3c2)n1` (stereo unspecified), the activation was 2.73% (inactive).
For `O=S1(=O)CC(NCc2ccccc2)C(Nc2ccc(Cl)cc2)C1` (stereo unspecified), the activation was 0.94% (inactive).
As for `O=C(CNC(=O)c1ccc2ccccc2c1)Nc1ncccc1O`, the activation is 10.7% (inactive).
Regarding `O=C(O)c1ccccc1C(=O)Nc1nc(-c2ccccc2)cs1`, the activation is 1.84% (inactive).
With `CSc1ccc(/C=N/NC(=O)c2cccc(Cl)c2)cc1`, the activation is 13.9% (inactive).
With `COc1ccc(CCc2nc(-c3cccs3)no2)cc1`, the activation is 1.87% (inactive).
With `CC(=O)N1CC(C)c2scc(C)[n+]2-c2ccccc21` (stereo unspecified), the activation is -2.51% (inactive).
The figure for `c1ccc(-c2cc(-c3nnc4sc(-c5ccccn5)nn34)[nH]n2)cc1` is -8.07% (inactive); for `CC(Nc1nc(C(F)(F)F)nc2ccccc12)c1cccs1` (stereo unspecified) it is 0.19% (inactive).
As to `CCOC(=O)c1nc(Nc2ccc(C(=O)OC)cc2)c2ccccc2n1`, the activation was 1.95% (inactive).
The same measure for `Cc1cc(C)c(S(=O)(=O)c2ccccc2)c(OC(=O)c2c(F)cccc2Cl)n1`: -0.47% (inactive); for `CC(C)(C)C(=O)Cn1c(NCCO)nc2ccccc21`: -1.23% (inactive); for `CCCOc1ccc(Cc2c(Cl)nc(SC)nc2NC)cc1`: 2.63% (inactive).
The figure for `CCC(=O)NC(=S)Nc1ccc(NC(=O)c2ccco2)c(Cl)c1` is 84.6% (active).
As to `COc1cc(NC(=O)COC(=O)c2cnc(C)cn2)c(C)cc1[N+](=O)[O-]`, the activation is 49.4% (active).
With `CC(C)(C)c1cc(C(=O)N/N=C/c2ccc([N+](=O)[O-])s2)n[nH]1`, the activation is -8.74% (inactive).
The same measure for `COc1ccc(S(=O)(=O)N2CCC(C(=O)N3CCCC3)CC2)cc1C`: -0.5% (inactive); for `O=C(c1cncc(Br)c1)N1CCN(c2ccc([N+](=O)[O-])cc2)CC1`: 52.5% (active); for `Cc1ccc(Cl)cc1NC(=O)C1CCN(S(C)(=O)=O)CC1`: 7.96% (inactive).
In the case of `CCNC(=O)NNC(=O)C1CC(c2cccs2)=NO1` (stereo unspecified), the activation is 3.35% (inactive).
The figure for `CCN1/C(=C\c2ccc3ccccc3[n+]2CC)Sc2cc(C)ccc21` is -7.56% (inactive).
As for `CCCc1cc(=O)oc2c(C)c(OCC(=O)N3CCC(C(=O)O)CC3)ccc12`, the activation was 0.65% (inactive).
In the case of `Brc1ccc(C2CC(c3ccccc3)=Nc3ccccc3N2)cc1` (stereo unspecified), the activation was 104% (active).
As for `C=CCc1cccc2cc(C(=O)Nc3ccc(NC(C)=O)cc3)c(=O)oc12`, the activation is 16.9% (inactive).
Take `CSc1ncccc1C(=O)NC1CCCCCC1`: the activation is -0.02% (inactive).
For the molecule `c1c2c(cc3sc(N4CCCCC4)nc13)OCCO2`, the activation was -13.2% (inactive).
Take `S=c1[nH]nc(-c2cc(-c3ccccc3)n[nH]2)n1/N=C/c1c2ccccc2cc2ccccc12`: the activation is 63.2% (active).
On to `CNC(=O)c1ccc2nc(NC(C)=O)sc2c1`, for which the activation is 84.2% (active).
Consider `COc1ccc(-c2cc(C(=O)NCCCN3CCCC3=O)c3ccccc3n2)cc1OC`, for which the activation was 11.6% (inactive).
The figure for `C=CCNC(=S)NNC(=O)c1cc(Cl)ccc1OC` is 52.7% (active).
